# Results published in PubChem BioAssay (EPA / NIEHS).
# Inconclusive results are not listed. Active and inactive are the calls of the source. The calls were made as follows, unless noted: active = hit-call score of the fitted dose curve at least 0.9, where 1 is the maximum; inactive = score below 0.9.
# Tests used:
# [1] = target: T1, Thyroid hormone receptor alpha (Rattus norvegicus) + Thyroid hormone receptor beta (Rattus norvegicus) (UniProt P18113+P63059); test: TOX21_TR_LUC_GH3_Antagonist_Followup: Tox21 GH3 Thyroid Hormone Receptor Antagonism Luciferase Follow-Up Assay (AID 2283942; active = hit-call score of the fitted dose curve at least 0.9, where 1 is the maximum)
# T1 sequence (P63059 whole entry, looked up): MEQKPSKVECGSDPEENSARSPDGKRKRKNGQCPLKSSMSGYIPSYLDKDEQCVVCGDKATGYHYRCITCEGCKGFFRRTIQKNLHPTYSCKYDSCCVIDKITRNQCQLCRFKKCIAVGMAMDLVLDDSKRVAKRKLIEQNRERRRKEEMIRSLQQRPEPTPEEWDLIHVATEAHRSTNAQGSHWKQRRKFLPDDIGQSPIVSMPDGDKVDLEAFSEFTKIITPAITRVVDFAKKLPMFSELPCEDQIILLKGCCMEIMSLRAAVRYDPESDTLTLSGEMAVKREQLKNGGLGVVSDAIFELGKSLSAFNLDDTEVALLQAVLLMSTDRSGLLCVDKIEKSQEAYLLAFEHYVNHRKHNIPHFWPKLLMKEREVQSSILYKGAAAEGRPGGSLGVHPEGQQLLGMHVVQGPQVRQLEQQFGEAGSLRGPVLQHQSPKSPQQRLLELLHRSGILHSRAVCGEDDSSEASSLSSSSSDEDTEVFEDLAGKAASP
# T1 sequence (P18113 whole entry, looked up): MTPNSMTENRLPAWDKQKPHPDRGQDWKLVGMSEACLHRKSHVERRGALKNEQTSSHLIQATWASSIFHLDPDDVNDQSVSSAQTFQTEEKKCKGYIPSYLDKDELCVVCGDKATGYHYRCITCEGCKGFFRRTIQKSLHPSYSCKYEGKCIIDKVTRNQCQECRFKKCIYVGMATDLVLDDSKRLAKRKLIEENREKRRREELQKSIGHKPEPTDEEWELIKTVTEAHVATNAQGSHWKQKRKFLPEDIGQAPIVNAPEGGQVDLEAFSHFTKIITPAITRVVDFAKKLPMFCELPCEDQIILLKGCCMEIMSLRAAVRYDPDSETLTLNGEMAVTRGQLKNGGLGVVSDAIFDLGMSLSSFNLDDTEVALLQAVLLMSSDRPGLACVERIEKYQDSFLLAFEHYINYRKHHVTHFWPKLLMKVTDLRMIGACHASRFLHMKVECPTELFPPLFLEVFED
# Procedure, shortened: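 Antagonist mode: GH3 cells seeded 1,500/well, compounds at 15 concentrations (92 uM to 5nM final) plus T3 at 1.0 nM final, 24 h at 37C. Luciferase read with ONE-Glo after 30 min at room temperature.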
# THRA (gene 7067) [2] = target: THRA (gene 7067) (UniProt P10827); test: TOX21_TRA_COA_Antagonist_Followup_ratio: Tox21 Thyroid Hormone Receptor alpha Antagonism through Coactivator Recruitment Follow-Up Assay, Ratio (AID 2283953; active = hit-call score of the fitted dose curve at least 0.9, where 1 is the maximum)
# THRA (gene 7067), sequence (P10827 whole entry, looked up, the tested form may be a part): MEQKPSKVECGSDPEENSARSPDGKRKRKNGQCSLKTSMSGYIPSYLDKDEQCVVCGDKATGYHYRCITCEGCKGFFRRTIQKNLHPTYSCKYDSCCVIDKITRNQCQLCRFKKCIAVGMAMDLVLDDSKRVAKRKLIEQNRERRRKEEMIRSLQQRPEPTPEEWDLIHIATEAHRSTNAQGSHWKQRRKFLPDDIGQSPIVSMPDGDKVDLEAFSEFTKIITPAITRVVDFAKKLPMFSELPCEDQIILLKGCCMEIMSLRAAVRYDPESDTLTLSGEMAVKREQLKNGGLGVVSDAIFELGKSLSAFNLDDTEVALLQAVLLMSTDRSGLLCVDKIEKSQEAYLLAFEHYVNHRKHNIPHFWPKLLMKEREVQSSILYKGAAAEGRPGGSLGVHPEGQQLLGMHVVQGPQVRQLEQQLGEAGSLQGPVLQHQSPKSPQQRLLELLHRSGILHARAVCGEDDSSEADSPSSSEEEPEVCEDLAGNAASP
# Procedure, shortened: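 520:495 nm emission ratio (excitation 340 nm) reports fluorescein-SRC-2 peptide recruitment to GST-TRα LBD by TR-FRET with Tb anti-GST antibody. Values were normalized to DMSO (0%) and T3 control wells (100%); loss of signal indicated antagonism.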
# [3] = CEETOX_H295R_11DCORT_noMTC: CeeTox H295R High-throughput Steroidogenesis Assay for 11-Deoxycortisol (11DCORT), maximum tolerated concentration (MTC) filtered results only (AID 2283911); conditions: actives raise or lower the signal
# Procedure, shortened: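 Steroidogenesis was stimulated in H295R cells with 10 uM forskolin for 48 h before a 48 h chemical exposure. Secreted 11-deoxycortisol was measured by tandem mass spectrometry and fitted bidirectionally against DMSO controls.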
# [4] = CEETOX_H295R_OHPREG_noMTC: CeeTox H295R High-throughput Steroidogenesis Assay for OH-Pregnenolone (OHPREG), maximum tolerated concentration (MTC) filtered results only (AID 2283912); conditions: actives raise or lower the signal
# Procedure, shortened: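 H295R cells prestimulated 48 h with 10 uM forskolin, then exposed 48 h to compound (0.1% DMSO). 17alpha-hydroxypregnenolone in medium measured by MTBE extraction and HPLC-MS/MS; bidirectional fit vs DMSO, concentrations not MTT/MTC-filtered.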
# [5] = CEETOX_H295R_OHPROG_noMTC: CeeTox H295R High-throughput Steroidogenesis Assay for OH-Progesterone (OHPROG), maximum tolerated concentration (MTC) filtered results only (AID 2283914); conditions: actives raise or lower the signal
# Procedure, shortened: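 H295R cells prestimulated 48 h with 10 uM forskolin, then exposed 48 h to chemical (0.1% DMSO final). 17alpha-hydroxyprogesterone in medium quantified by HPLC-MS/MS after MTBE extraction; bidirectional fitting versus DMSO, concentrations not MTC-filtered.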
# [6] = CEETOX_H295R_CORTISOL_noMTC: CeeTox H295R High-throughput Steroidogenesis Assay for Cortisol, maximum tolerated concentration (MTC) filtered results only (AID 2283916); conditions: actives raise or lower the signal
# Procedure, shortened: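 H295R human adrenal cells prestimulated 48 h with 10 uM forskolin, then exposed 48 h to chemical in 0.1% DMSO; cortisol in medium quantified by HPLC-MS/MS; bidirectional fit vs DMSO baseline, concentrations not MTT-filtered for MTC.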
# [7] = CEETOX_H295R_CORTIC_noMTC: CeeTox H295R High-throughput Steroidogenesis Assay for Corticosterone (CORTIC), maximum tolerated concentration (MTC) filtered results only (AID 2283917); conditions: actives raise or lower the signal
# Procedure, shortened: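 H295R adrenal cells pre-stimulated 48 h with 10 uM forskolin, then exposed 48 h to chemical in 0.1% DMSO; corticosterone in medium quantified by HPLC-MS/MS, fitted bidirectionally versus DMSO without MTT-based concentration filtering.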
# [8] = CEETOX_H295R_DOC_noMTC: CeeTox H295R High-throughput Steroidogenesis Assay for DOC, maximum tolerated concentration (MTC) filtered results only (AID 2283918); conditions: actives raise or lower the signal
# Procedure, shortened: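 H295R cells prestimulated 48 h with 10 uM forskolin, then exposed 48 h to chemical in 0.1% DMSO. 11-Deoxycorticosterone in medium measured by MTBE extraction and HPLC-MS/MS; bidirectional fit vs DMSO, no MTC filter.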
# [9] = CEETOX_H295R_PROG_noMTC: CeeTox H295R High-throughput Steroidogenesis Assay for Progesterone (PROG), maximum tolerated concentration (MTC) filtered results only (AID 2283920); conditions: actives raise or lower the signal
# Procedure, shortened: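 H295R cells, prestimulated 48 h with 10 uM forskolin, exposed 48 h to chemical in 0.1% DMSO. Medium progesterone quantified by MTBE extraction and HPLC-MS/MS; bidirectional fit versus DMSO, concentrations not MTT-filtered.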
# THRA (gene 7067) [10] = target: THRA (gene 7067) (UniProt P10827); test: TOX21_TRA_COA_Agonist_Followup_ratio: Tox21 Thyroid Hormone Receptor alpha Agonism through Coactivator Recruitment Follow-Up Assay, Ratio (AID 2283948)
# Procedure, shortened: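 Follow-up specificity assay in which TRα ligand-binding domain, expressed as a GST fusion, recruits a fluorescein-labelled SRC-2 peptide. Energy transfer from a terbium anti-GST antibody gives the acceptor/donor ratio, fitted upward relative to DMSO.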
# PGR (gene 5241) [11] = target: PGR (gene 5241) (UniProt P06401); test: TOX21_PR_BLA_Followup_Antagonist_ratio: Tox21 HEK293 Progesterone Receptor (PR) Antagonism Beta-lactamase Follow-Up Assay, Ratio (AID 2283934; active = hit-call score of the fitted dose curve at least 0.9, where 1 is the maximum)
# PGR (gene 5241), sequence (P06401 whole entry, looked up): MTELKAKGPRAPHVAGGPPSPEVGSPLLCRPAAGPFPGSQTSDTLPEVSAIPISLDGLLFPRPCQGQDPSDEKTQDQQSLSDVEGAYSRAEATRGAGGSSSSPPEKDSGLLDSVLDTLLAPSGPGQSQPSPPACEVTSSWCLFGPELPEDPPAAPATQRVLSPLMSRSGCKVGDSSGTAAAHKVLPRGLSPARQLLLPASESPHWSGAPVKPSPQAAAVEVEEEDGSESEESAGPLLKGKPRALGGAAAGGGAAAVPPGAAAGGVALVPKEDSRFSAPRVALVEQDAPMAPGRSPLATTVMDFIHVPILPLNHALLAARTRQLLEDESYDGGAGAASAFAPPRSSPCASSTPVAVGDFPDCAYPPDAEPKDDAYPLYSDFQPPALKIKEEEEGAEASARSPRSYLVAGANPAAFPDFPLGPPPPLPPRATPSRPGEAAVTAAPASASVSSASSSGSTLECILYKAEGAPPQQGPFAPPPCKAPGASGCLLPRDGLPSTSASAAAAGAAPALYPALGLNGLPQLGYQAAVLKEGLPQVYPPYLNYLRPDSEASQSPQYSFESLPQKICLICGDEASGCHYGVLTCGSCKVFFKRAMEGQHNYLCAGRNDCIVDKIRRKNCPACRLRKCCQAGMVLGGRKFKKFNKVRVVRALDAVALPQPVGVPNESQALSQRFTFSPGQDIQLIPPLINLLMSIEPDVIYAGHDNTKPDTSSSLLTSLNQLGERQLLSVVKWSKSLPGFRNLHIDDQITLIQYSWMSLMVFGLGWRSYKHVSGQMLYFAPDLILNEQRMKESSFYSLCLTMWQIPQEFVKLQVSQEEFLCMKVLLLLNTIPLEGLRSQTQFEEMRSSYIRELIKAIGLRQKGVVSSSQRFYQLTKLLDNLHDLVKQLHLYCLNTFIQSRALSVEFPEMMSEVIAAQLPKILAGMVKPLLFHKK
# Procedure, shortened: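 HEK293T PR-UAS-bla, 2% CS-FBS; 6 hr plating, then cpd + R5020 (1 nM final), 16 hr 37C/5% CO2. B/G FRET substrate 2 h RT. Ratio ch2/ch1 vs DMSO; CellTiter-Glo viability multiplexed, autofluorescence checked.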
# [12] = TOX21_PR_BLA_Followup_Agonist_viability: Viability Assessment in the Tox21 HEK293 Progesterone Receptor (PR) Agonism Beta-lactamase Follow-Up Assay (AID 2283935; active = hit-call score of the fitted dose curve at least 0.9, where 1 is the maximum;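 also: cells exposed to compound for 16 hr at 37 °C; signal loss means lower viability so actives are cytotoxic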)
# Procedure, shortened: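 HEK293T PR-UAS-bla, 3,000 cells/well, 2% CS-FBS; 6 hr pre-incubation; cpd in DMSO, 16 hr 37C; LiveBLAzer 2 hr RT, then CellTiter-Glo 30 min RT, luminescence. Decrease = lost viability.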
# [13] = TOX21_PR_BLA_Followup_Antagonist_viability: Viability Assessment in the Tox21 HEK293 Progesterone Receptor (PR) Antagonism Beta-lactamase Follow-Up Assay (AID 2283936; active = hit-call score of the fitted dose curve at least 0.9, where 1 is the maximum;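 also: hits lower the luminescence signal meaning cytotoxicity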)
# Procedure, shortened: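 PR-UAS-bla HEK293T cells (3,000/well, 2% charcoal-stripped FBS) given compound plus R5020 agonist, 16 h at 37C. CellTiter-Glo added after bla read, 30 min at room temperature; luminescence loss indicates cytotoxicity.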
# PGR (gene 5241) [14] = target: PGR (gene 5241) (UniProt P06401); test: TOX21_PR_LUC_Followup_Agonist: Tox21 HEK293 Progesterone Receptor (PR) Agonism Luciferase Follow-Up Assay (AID 2283937)
# Procedure, shortened: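 Cells: HEK293-PR-A-luc, 3,000/well, 10% charcoal-stripped FBS assay medium. Compound added after 5 h; 16 h, 37C, 0% CO2. ONE-Glo luciferase, luminescence. Positive fit vs DMSO.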
# PGR (gene 5241) [15] = target: PGR (gene 5241) (UniProt P06401); test: TOX21_PR_LUC_Followup_Antagonist: Tox21 HEK293 Progesterone Receptor (PR) Antagonism Luciferase Follow-Up Assay (AID 2283938; active = hit-call score of the fitted dose curve at least 0.9, where 1 is the maximum;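 also: curve fitted upward as signal gain over DMSO baseline despite antagonist label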)
# Procedure, shortened: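 Cells are grown 5 days in charcoal-stripped-FBS assay medium, plated, left 5 h, then dosed with compound and incubated 16 h. ONE-Glo reagent is added and luminescence read after 30 min.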
# [16] = TOX21_PR_LUC_Followup_Antagonist_viability: Viability Assessment in the Tox21 HEK293 Progesterone Receptor (PR) Antagonism Luciferase Follow-Up Assay (AID 2283940; active = hit-call score of the fitted dose curve at least 0.9, where 1 is the maximum)
# Procedure, shortened: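 Multiplexed viability counter-screen: after 5 days in charcoal-stripped-FBS medium, HEK293-PR-A-luc cells are plated, pinned with DMSO-dissolved compounds for 16 h at 37C, and ATP content is quantified luminescently via CellTiter-Glo.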
# [17] = TOX21_PR_LUC_Followup_Agonist_viability: Viability Assessment in the Tox21 HEK293 Progesterone Receptor (PR) Agonism Luciferase Follow-Up Assay (AID 2283941; active = hit-call score of the fitted dose curve at least 0.9, where 1 is the maximum;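 also: loss of signal means cytotoxicity so actives lower viability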)
# Procedure, shortened: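 Cells were kept 5 days in charcoal-stripped serum medium before plating HEK293-PR-A-luc at 3,000 cells/well. After 5 h they received DMSO-dissolved compound and incubated 16 h at 37C. Viability was taken from CellTiter-Glo ATP luminescence.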
# [18] = CEETOX_H295R_ESTRADIOL_noMTC: CeeTox H295R High-throughput Steroidogenesis Assay for Estradiol, maximum tolerated concentration (MTC) filtered results only (AID 2283919); conditions: actives raise or lower the signal
# Procedure, shortened: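 H295R human adrenal cells pre-stimulated 48 h with 10 uM forskolin, then exposed 48 h to chemical (0.1% DMSO final). Estradiol in medium measured by HPLC-MS/MS after MTBE extraction and dansyl derivatization; bidirectional fit versus DMSO, concentrations not MTT-filtered.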
# [19] = CEETOX_H295R_ESTRONE_noMTC: CeeTox H295R High-throughput Steroidogenesis Assay for Estrone, maximum tolerated concentration (MTC) filtered results only (AID 2283921); conditions: actives raise or lower the signal
# Procedure, shortened: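 H295R cells prestimulated 48 h with 10 uM forskolin, then exposed 48 h to chemical in 0.1% DMSO; medium estrone measured by HPLC-MS/MS after MTBE extraction and dansyl derivatization, fitted bidirectionally versus DMSO without MTT-based MTC filtering.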
# [20] = target: T1, Thyroid hormone receptor alpha (Rattus norvegicus) + Thyroid hormone receptor beta (Rattus norvegicus); test: TOX21_TR_LUC_GH3_Agonist_Followup: Tox21 GH3 Thyroid Hormone Receptor Agonism Luciferase Follow-Up Assay (AID 2283939; active = hit-call score of the fitted dose curve at least 0.9, where 1 is the maximum)
# Procedure, shortened: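 Rat GH3 cells (1,500/well) in serum-free assay medium, treated with 15-point series, 92 uM to 5 nM final, for 24 h at 37C. Luciferase via ONE-Glo luminescence; gain of signal fitted against DMSO, T3 positive control.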
smiles,measurement,setting,value
COC(=O)Nc1nc2ccccc2[nH]1,outcome,[1],inactive
same,outcome,THRA (gene 7067) [2],inactive
C=CCc1ccc2c(c1)OCO2,outcome,[3],inactive
same,outcome,[4],inactive
same,outcome,[5],inactive
same,outcome,[6],inactive
same,outcome,[7],inactive
same,outcome,[8],inactive
same,outcome,[9],inactive
Clc1ccc(Cl)c(Cl)c1,outcome,THRA (gene 7067) [10],inactive
CN(C)c1ccc(C(=O)c2ccc(N(C)C)cc2)cc1,outcome,[1],inactive
C[C@]12C=CC3=C4CCC(=O)C=C4CC[C@H]3[C@@H]1CC[C@@H]2O,outcome,PGR (gene 5241) [11],inactive
same,outcome,[12],inactive
same,outcome,[13],inactive
same,AC50,PGR (gene 5241) [14],0.00268 µM (active)
same,outcome,PGR (gene 5241) [15],inactive
same,outcome,[16],inactive
same,outcome,[17],inactive
O=[N+]([O-])c1ccc(Oc2ccc(Cl)cc2Cl)cc1,AC50,PGR (gene 5241) [11],20.6 µM (active)
same,outcome,[12],inactive
same,outcome,PGR (gene 5241) [15],inactive
same,outcome,[16],inactive
same,outcome,[17],inactive
CCCCCOC(=O)c1ccccc1C(=O)OCCCCC,outcome,[3],inactive
same,outcome,[4],inactive
same,outcome,[5],inactive
same,outcome,[6],inactive
same,outcome,[7],inactive
same,outcome,[8],inactive
same,outcome,[18],inactive
same,outcome,[9],inactive
same,outcome,[19],inactive
Clc1ccc(C(c2ccc(Cl)cc2)C(Cl)Cl)cc1,AC50,PGR (gene 5241) [11],31.5 µM (active)
same,outcome,[12],inactive
same,outcome,[13],inactive
same,AC50,PGR (gene 5241) [15],33.8 µM (active)
Cc1ccc(N)cc1,outcome,[20],inactive
same,outcome,THRA (gene 7067) [10],inactive
Clc1ccc(C(c2ccc(Cl)cc2)C(Cl)(Cl)Cl)cc1,AC50,PGR (gene 5241) [11],34.8 µM (active)
same,AC50,[12],84.9 µM (active)
same,outcome,[13],inactive
same,AC50,PGR (gene 5241) [15],32.5 µM (active)
same,outcome,[16],inactive
same,outcome,[17],inactive
CCCCOC(=O)c1ccccc1C(=O)OCc1ccccc1,outcome,[3],inactive
same,outcome,[4],inactive
same,outcome,[5],inactive
same,outcome,[6],inactive
same,outcome,[7],inactive
same,outcome,[8],inactive
same,outcome,[9],inactive
same,outcome,PGR (gene 5241) [11],inactive
same,outcome,[12],inactive
same,outcome,[13],inactive
same,outcome,PGR (gene 5241) [15],inactive
same,outcome,[16],inactive
same,outcome,[17],inactive
CC(C)COC(=O)c1ccccc1C(=O)OCC(C)C,outcome,[3],inactive
same,outcome,[4],inactive
same,outcome,[5],inactive
same,outcome,[6],inactive
same,outcome,[7],inactive
same,outcome,[8],inactive
same,outcome,[18],inactive
same,outcome,[9],inactive
same,outcome,[19],inactive
Brc1ccc(Oc2ccccc2)cc1,outcome,[3],inactive
same,outcome,[4],inactive
same,outcome,[5],inactive
same,outcome,[6],inactive
same,outcome,[7],inactive
same,outcome,[9],inactive
ClC1=C(Cl)[C@]2(Cl)[C@H]3[C@H]([C@@H]4C=C[C@H]3C4)[C@@]1(Cl)C2(Cl)Cl,AC50,PGR (gene 5241) [11],46.1 µM (active)
same,AC50,[12],62.6 µM (active)
same,outcome,[13],inactive
same,AC50,PGR (gene 5241) [15],46.1 µM (active)
